Cl transport mod = modulators of human KCC2 chloride dependent transport; Q9H2X9; KCC2 cells, thallium flux FluoZin-2 fluorescence; B-score of Tl+ flux slope (higher = more flux/activation; lower = inhibition) at 10 µM; 190,000 compounds, 2.2% hits; AID 1456;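 active = thallium flux slope and its plate-corrected score both differing from the plate sample mean at a set confidence after two filtering rounds, in either direction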;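 note: slope of fluorescence scaled to starting intensity during 10 to 20 s after thallium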
Calpain2 inh = inhibitors of pig calpain II; purified calpain II, fluorogenic peptide substrate, 30 min; inhibition, % at 16 µM; 220,000 compounds, 0.37% hits;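 active = inhibition above about 50%, limit read from the data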
ROMK mod = modulates human ROMK potassium channel activity | B-score at 10 µM | 130,000 compounds, 2% hits | P48048 | Tet-inducible ROMK, thallium flux fluorescence; actives lie on both sides;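 active = signal ratio slope over the read window, or its plate-corrected B-score, at least 3 SD from the plate mean, either direction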;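 note: B-score of the F/F0 ratio slope over 7 to 12 s after thallium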
WT yeast gro inh = growth inhibition of WT yeast, mitochondrial fusion screen; AID 1362; inhibition, % at 10 µM; 190,000 compounds, 2.1% hits; mitochondrial fusion phenotypic screen, WT strain; in the data active = inhibition above about 58%; tested in S. cerevisiae
Lmaj promast = Leishmania major promastigote growth inhibition | Leishmania major promastigotes, resazurin fluorescence viability | inhibition, % at 10 µM | 200,000 compounds, 9% hits | AID 1063; in the data active = inhibition above about 50%;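 note: promastigotes grown with compound for 44 hours at 28 °C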
A number is an active result. A selection: hits, their analogues and other compounds. The true share with any hit is near 12%.

How did c1ccc(Oc2ccc(-c3ccnc4nc(N5CCOCC5)nn34)cc2)cc1 do in these assays?
Cl transport mod: inactive; Calpain2 inh: inactive; ROMK mod: inactive; WT yeast gro inh: inactive; Lmaj promast: inactive

What do the screens show for `COc1ccc(S(=O)(=O)N2CCN(Cc3cccc(Cl)c3)CC2)cc1`?
Cl transport mod: inactive; Calpain2 inh: inactive; ROMK mod: inactive; WT yeast gro inh: inactive; Lmaj promast: inactive

Results for Cc1cc(N/N=C/c2ccc(O)cc2O)nc(-n2nc(C)cc2C)n1 ?
Cl transport mod: inactive; Calpain2 inh: inactive; WT yeast gro inh: inactive; Lmaj promast: 100

What do the screens show for `COCCNC(=S)N(CCc1c(C)[nH]c2ccc(C)cc12)Cc1cc(OC)c(OC)c(OC)c1`?
Cl transport mod: inactive; Calpain2 inh: inactive; ROMK mod: inactive; WT yeast gro inh: inactive; Lmaj promast: 53

How did O=C(Nc1ccccc1)c1sc(N2CCOCC2)nc1-c1ccccc1 do in these assays?
Cl transport mod: inactive; Calpain2 inh: inactive; WT yeast gro inh: inactive; Lmaj promast: inactive

Results for COc1ccc(C(=O)C[n+]2ccc3c(c2)nc(-c2ccccc2)n3C)cc1 ?
Cl transport mod: inactive; Calpain2 inh: inactive; WT yeast gro inh: inactive; Lmaj promast: 68

Results for NC(=O)C1=C[C@@H](c2csc3ccccc23)C[C@@H](OCCCCO)O1 ?
Cl transport mod: inactive; Calpain2 inh: inactive; WT yeast gro inh: inactive; Lmaj promast: inactive

What do the screens show for `COc1cccc(-c2csc(N3CCN(C(=O)Nc4ccc(F)cc4)CC3)n2)c1`?
Cl transport mod: inactive; Calpain2 inh: inactive; ROMK mod: inactive; WT yeast gro inh: inactive; Lmaj promast: inactive

What do the screens show for `CCc1ccc(N(C(=O)c2snc(C(N)=O)c2N)C(C(=O)NCCC(C)C)c2c[nH]c3ccccc23)cc1` (stereo not given)?
Cl transport mod: inactive; Calpain2 inh: inactive; WT yeast gro inh: inactive; Lmaj promast: inactive

How did COc1cc(OC)cc(-c2n[nH]c(=S)n2-c2cc(OC)ccc2OC)c1 do in these assays?
Calpain2 inh: inactive; ROMK mod: inactive; WT yeast gro inh: inactive; Lmaj promast: 100

Results for COCCN=C1Sc2nc3cc(C)c(C)cc3cc2CN1Cc1cccs1 ?
Cl transport mod: inactive; Calpain2 inh: inactive

What do the screens show for `Cc1oc(-c2ccc(F)cc2)nc1CN(Cc1ccccn1)CC1CCCO1` (stereo not given)?
Cl transport mod: inactive; Calpain2 inh: inactive; ROMK mod: inactive; WT yeast gro inh: inactive; Lmaj promast: inactive

Results for Cc1cc(-c2nnc(CSc3nnc(NC(=O)c4ccc(C(C)(C)C)cc4)s3)o2)ccc1[N+](=O)[O-] ?
Cl transport mod: inactive; Calpain2 inh: inactive; ROMK mod: inactive

Results for Cc1ccc2cc(/C=N/NC(=O)c3ccc(F)cc3)c(Cl)nc2c1 ?
Cl transport mod: inactive; Calpain2 inh: inactive; ROMK mod: inactive; WT yeast gro inh: inactive; Lmaj promast: inactive

What do the screens show for `O=C(c1ccc(Cn2c(=S)[nH]c3ccc(N4CCOCC4)cc3c2=O)cc1)N1CCN(c2ccc(F)cc2)CC1`?
Cl transport mod: inactive; Calpain2 inh: inactive; ROMK mod: inactive; WT yeast gro inh: inactive; Lmaj promast: 96

How did CCN(CC)CCCn1c(C)cc2c(c1=O)C(c1cccc(Cl)c1)C(C#N)=C(N)O2 (stereo not given) do in these assays?
Cl transport mod: inactive; Calpain2 inh: inactive; ROMK mod: inactive; WT yeast gro inh: 74; Lmaj promast: 67

What do the screens show for `Cc1c(C(=O)c2ccc(Cl)c(Cl)c2)cnc2cc3c(cc12)OCO3`?
Cl transport mod: inactive; Calpain2 inh: inactive; ROMK mod: inactive; WT yeast gro inh: 61.2; Lmaj promast: inactive

Results for COC(=O)c1ccc(-n2c(C)cc(C(=O)CCl)c2C)cc1 ?
Cl transport mod: inactive; Calpain2 inh: inactive; WT yeast gro inh: inactive; Lmaj promast: 101

Results for CC1=C(CO)C(=O)OC([C@@H](C)C2CC[C@H]3C4C[C@H]5O[C@]56[C@@H](O)C=CC(=O)[C@]6(C)C4CC[C@]23C)C1 (stereo not given in full) ?
Cl transport mod: inactive; Calpain2 inh: inactive

What do the screens show for `C=CCn1c(=O)/c(=C/c2ccc(Cl)cc2)s/c1=C(/C#N)c1nnc2n1CCCCC2`?
Cl transport mod: inactive; Calpain2 inh: inactive; WT yeast gro inh: inactive; Lmaj promast: 94

Results for C/C(=N\O)c1ccc2[nH]ccc2c1 ?
Cl transport mod: inactive; Calpain2 inh: inactive; ROMK mod: inactive; WT yeast gro inh: inactive; Lmaj promast: inactive

Results for CCn1cc(C(=O)N2CCc3ccccc32)c(=O)c2cc(S(=O)(=O)N3CCOCC3)ccc21 ?
Cl transport mod: inactive; Calpain2 inh: inactive; WT yeast gro inh: inactive; Lmaj promast: inactive

How did O=C(NC1CC2CCCC(C1)N2CC(=O)N1CCCc2ccccc21)C1CCCCC1 (stereo not given) do in these assays?
Cl transport mod: inactive; Calpain2 inh: inactive; WT yeast gro inh: inactive; Lmaj promast: 57.0

Results for O=C(Nc1ccc(NC(=O)C2CCCCC2)nc1)c1ccccn1 ?
Cl transport mod: inactive; Calpain2 inh: inactive; ROMK mod: inactive; WT yeast gro inh: inactive; Lmaj promast: 71

Results for Cc1ccc(NC(=O)C(NC2CCCc3ccccc32)c2ccccc2)c([N+](=O)[O-])c1 (stereo not given) ?
Cl transport mod: inactive; Calpain2 inh: inactive; ROMK mod: inactive; WT yeast gro inh: inactive; Lmaj promast: 89

How did COc1ccc2nc(C)cc(Nc3ccc(N4CCOCC4)cc3)c2c1 do in these assays?
Cl transport mod: inactive; Calpain2 inh: inactive; WT yeast gro inh: inactive; Lmaj promast: 51

How did COc1ccc(N(CC(=O)N2CCCCC2)S(=O)(=O)c2ccccc2)c(OC)c1 do in these assays?
Cl transport mod: inactive; Calpain2 inh: inactive; WT yeast gro inh: inactive; Lmaj promast: inactive

Results for COc1cc(CNCc2cccnc2)ccc1OCC(=O)NC1CCCCC1 ?
Cl transport mod: inactive; Calpain2 inh: inactive; ROMK mod: inactive; WT yeast gro inh: inactive; Lmaj promast: 86.0

Results for Clc1ccc(OCCCN2CCCC2)cc1Cl ?
Cl transport mod: inactive; Calpain2 inh: inactive; ROMK mod: inactive; WT yeast gro inh: inactive; Lmaj promast: 91

How did O=Cc1ccccc1OCCOc1ccccc1C=O do in these assays?
Cl transport mod: inactive; Calpain2 inh: inactive; WT yeast gro inh: inactive; Lmaj promast: 72

How did C=C(C)Cn1c(-c2ccc(OC)cc2)nc2ccccc21 do in these assays?
Calpain2 inh: inactive; ROMK mod: inactive; WT yeast gro inh: inactive; Lmaj promast: 55

Results for CCNc1ccc(Br)cc(C(=O)/C=C/c2c(Cl)cccc2Cl)c1=O ?
Calpain2 inh: inactive; ROMK mod: inactive; WT yeast gro inh: inactive; Lmaj promast: 100

Results for Cc1c(Cl)cccc1S(=O)(=O)N1CCC(C(=O)NNC(=O)C2CC2)CC1 ?
Cl transport mod: inactive; Calpain2 inh: inactive; ROMK mod: inactive; WT yeast gro inh: inactive; Lmaj promast: inactive

How did COc1ccc(NC(=O)CN(c2ccccc2)S(=O)(=O)N(C)C)cc1Cl do in these assays?
Cl transport mod: inactive; Calpain2 inh: inactive; ROMK mod: inactive; WT yeast gro inh: inactive; Lmaj promast: inactive

What do the screens show for `Clc1ccccc1-c1nnc2sc(-c3ccco3)nn12`?
Cl transport mod: inactive; Calpain2 inh: inactive; ROMK mod: inactive; WT yeast gro inh: inactive; Lmaj promast: inactive

What do the screens show for `COc1ccc(NCc2ccc([N+](=O)[O-])s2)cc1`?
Cl transport mod: inactive; Calpain2 inh: inactive; ROMK mod: inactive; WT yeast gro inh: inactive; Lmaj promast: 73.3

Results for O=C(Nc1ccccc1)c1sccc1Oc1ccc([N+](=O)[O-])cc1F ?
Calpain2 inh: inactive; ROMK mod: inactive; WT yeast gro inh: inactive; Lmaj promast: 84
